Columns and labels:
Assay in all cases: log2 ratio of Biotin-Ahx-Ub-VS probe labelling (fragment/DMSO); higher = less target engagement (more negative = stronger competition), active = hit call of the paper (q ≤ 0.05, log2 ratio ≤ -1)
Settings in all cases: compound concentration: 200 uM; treatment time: 3 h
USP16 = USP16 (UniProt Q9Y5T5)
Procedure, shortened: (§1)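 HEK293T lysate in Tris/CHAPS/IGEPAL buffer with protease inhibitors (495 µg per sample) was given fragment at 200 µM or vehicle for 3 h, in triplicate. It then received Biotin-Ahx-Ub-VS at 0.5 µM final for 1 h. Labelled DUBs were NeutrAvidin-enriched, digested with LysC and trypsin, and run by diaPASEF LC-MS/MS. Values are average log2 fragment/vehicle ratios by unpaired t-test on global-median-normalised Spectronaut quantities of proteins with ≥2 unique peptides.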

USP19 = target: T1, USP19 (UniProt O94966)
T1 sequence (whole entry): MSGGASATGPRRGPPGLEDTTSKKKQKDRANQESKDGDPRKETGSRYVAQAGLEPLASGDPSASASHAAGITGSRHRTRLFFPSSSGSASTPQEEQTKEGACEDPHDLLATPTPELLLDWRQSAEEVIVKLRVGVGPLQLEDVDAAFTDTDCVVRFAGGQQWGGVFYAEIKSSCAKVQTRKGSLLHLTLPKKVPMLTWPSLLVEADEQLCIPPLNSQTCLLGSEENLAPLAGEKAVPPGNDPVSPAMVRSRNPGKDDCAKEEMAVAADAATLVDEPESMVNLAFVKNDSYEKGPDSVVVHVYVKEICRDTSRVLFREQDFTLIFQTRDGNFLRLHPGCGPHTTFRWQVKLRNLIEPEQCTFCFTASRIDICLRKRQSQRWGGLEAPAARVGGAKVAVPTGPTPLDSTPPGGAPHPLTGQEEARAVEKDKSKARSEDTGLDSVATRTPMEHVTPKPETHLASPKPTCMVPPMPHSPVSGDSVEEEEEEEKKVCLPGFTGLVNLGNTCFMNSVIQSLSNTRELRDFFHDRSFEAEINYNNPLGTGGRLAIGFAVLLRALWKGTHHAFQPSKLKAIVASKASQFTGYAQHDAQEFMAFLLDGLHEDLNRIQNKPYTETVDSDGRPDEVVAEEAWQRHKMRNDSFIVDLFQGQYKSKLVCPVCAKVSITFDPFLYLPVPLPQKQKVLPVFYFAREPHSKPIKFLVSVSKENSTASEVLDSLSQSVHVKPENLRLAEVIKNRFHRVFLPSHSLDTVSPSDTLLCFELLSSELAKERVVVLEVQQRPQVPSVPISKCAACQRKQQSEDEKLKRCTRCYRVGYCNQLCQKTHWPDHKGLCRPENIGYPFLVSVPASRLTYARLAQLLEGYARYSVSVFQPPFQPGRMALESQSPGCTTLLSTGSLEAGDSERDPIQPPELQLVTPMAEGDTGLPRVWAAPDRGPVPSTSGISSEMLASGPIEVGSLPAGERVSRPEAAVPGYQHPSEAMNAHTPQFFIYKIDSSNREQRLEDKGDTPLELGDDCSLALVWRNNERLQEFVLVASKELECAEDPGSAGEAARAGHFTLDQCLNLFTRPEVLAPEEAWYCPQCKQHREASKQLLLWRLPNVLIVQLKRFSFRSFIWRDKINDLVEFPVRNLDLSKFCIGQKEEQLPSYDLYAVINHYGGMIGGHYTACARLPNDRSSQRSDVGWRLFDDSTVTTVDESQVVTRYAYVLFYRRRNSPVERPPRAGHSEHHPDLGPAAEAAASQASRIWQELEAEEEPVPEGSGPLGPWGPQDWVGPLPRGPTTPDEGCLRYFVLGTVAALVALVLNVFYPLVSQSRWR
Procedure, shortened: as §1

USP24 = USP24 (UniProt Q9UPU5)
Procedure, shortened: as §1

USP25 = target: T2, USP25 (UniProt Q9UHP3)
T2 sequence (whole entry): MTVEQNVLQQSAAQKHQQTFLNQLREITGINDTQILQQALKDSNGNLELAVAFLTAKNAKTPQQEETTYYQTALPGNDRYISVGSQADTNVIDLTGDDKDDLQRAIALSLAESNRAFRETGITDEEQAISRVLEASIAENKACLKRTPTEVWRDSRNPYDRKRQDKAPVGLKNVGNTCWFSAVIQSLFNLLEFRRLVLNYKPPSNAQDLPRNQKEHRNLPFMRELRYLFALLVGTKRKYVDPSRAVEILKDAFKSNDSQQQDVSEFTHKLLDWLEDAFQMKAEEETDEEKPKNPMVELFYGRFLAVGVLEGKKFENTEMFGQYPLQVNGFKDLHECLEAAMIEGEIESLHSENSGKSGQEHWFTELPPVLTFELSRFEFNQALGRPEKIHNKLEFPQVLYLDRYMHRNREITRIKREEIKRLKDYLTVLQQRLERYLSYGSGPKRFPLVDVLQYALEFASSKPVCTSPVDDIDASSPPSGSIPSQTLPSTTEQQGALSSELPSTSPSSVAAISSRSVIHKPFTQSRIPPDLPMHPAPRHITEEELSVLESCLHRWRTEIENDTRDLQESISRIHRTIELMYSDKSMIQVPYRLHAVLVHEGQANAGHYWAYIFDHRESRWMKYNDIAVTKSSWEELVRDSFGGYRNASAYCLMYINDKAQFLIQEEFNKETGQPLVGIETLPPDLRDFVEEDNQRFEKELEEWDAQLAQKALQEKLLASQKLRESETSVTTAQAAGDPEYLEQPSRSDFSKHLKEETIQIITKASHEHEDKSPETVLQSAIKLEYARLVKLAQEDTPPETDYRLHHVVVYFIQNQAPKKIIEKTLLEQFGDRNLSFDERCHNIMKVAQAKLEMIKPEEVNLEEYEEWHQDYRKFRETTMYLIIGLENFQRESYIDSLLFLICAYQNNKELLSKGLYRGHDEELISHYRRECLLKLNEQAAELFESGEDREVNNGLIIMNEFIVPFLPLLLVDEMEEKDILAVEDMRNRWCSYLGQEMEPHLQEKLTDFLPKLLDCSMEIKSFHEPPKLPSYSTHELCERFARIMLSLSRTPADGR
Procedure, shortened: as §1

USP28 = target: T3, USP28 (UniProt Q96RU2)
T3 sequence (whole entry): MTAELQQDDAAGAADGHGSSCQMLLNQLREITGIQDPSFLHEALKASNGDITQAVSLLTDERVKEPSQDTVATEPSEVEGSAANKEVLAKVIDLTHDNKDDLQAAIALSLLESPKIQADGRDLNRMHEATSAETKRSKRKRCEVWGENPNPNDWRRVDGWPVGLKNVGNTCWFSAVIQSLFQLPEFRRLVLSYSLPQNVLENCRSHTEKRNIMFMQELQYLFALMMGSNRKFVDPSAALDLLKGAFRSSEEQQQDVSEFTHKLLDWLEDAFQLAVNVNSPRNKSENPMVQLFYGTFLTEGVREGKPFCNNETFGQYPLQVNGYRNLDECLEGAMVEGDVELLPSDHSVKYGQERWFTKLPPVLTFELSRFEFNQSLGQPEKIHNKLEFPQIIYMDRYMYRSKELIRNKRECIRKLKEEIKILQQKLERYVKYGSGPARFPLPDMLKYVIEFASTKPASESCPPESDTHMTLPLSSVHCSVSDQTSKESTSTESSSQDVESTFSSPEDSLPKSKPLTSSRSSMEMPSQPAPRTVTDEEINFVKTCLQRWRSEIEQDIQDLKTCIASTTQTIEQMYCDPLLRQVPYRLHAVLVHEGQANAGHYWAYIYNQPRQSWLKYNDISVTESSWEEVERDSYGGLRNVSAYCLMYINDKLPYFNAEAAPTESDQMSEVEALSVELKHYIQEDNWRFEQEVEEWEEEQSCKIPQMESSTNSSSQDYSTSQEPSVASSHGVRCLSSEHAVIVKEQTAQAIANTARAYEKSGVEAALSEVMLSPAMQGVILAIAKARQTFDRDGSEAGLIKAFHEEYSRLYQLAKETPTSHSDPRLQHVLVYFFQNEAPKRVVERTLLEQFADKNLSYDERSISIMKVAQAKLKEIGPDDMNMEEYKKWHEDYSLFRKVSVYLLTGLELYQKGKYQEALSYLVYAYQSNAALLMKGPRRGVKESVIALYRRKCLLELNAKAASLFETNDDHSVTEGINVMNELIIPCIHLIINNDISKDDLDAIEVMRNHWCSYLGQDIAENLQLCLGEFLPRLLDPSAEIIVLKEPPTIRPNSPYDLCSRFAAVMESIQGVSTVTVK
Procedure, shortened: as §1

Measured: log2 ratio of Biotin-Ahx-Ub-VS probe labelling

Chain of USP24 (Q9UPU5 whole entry): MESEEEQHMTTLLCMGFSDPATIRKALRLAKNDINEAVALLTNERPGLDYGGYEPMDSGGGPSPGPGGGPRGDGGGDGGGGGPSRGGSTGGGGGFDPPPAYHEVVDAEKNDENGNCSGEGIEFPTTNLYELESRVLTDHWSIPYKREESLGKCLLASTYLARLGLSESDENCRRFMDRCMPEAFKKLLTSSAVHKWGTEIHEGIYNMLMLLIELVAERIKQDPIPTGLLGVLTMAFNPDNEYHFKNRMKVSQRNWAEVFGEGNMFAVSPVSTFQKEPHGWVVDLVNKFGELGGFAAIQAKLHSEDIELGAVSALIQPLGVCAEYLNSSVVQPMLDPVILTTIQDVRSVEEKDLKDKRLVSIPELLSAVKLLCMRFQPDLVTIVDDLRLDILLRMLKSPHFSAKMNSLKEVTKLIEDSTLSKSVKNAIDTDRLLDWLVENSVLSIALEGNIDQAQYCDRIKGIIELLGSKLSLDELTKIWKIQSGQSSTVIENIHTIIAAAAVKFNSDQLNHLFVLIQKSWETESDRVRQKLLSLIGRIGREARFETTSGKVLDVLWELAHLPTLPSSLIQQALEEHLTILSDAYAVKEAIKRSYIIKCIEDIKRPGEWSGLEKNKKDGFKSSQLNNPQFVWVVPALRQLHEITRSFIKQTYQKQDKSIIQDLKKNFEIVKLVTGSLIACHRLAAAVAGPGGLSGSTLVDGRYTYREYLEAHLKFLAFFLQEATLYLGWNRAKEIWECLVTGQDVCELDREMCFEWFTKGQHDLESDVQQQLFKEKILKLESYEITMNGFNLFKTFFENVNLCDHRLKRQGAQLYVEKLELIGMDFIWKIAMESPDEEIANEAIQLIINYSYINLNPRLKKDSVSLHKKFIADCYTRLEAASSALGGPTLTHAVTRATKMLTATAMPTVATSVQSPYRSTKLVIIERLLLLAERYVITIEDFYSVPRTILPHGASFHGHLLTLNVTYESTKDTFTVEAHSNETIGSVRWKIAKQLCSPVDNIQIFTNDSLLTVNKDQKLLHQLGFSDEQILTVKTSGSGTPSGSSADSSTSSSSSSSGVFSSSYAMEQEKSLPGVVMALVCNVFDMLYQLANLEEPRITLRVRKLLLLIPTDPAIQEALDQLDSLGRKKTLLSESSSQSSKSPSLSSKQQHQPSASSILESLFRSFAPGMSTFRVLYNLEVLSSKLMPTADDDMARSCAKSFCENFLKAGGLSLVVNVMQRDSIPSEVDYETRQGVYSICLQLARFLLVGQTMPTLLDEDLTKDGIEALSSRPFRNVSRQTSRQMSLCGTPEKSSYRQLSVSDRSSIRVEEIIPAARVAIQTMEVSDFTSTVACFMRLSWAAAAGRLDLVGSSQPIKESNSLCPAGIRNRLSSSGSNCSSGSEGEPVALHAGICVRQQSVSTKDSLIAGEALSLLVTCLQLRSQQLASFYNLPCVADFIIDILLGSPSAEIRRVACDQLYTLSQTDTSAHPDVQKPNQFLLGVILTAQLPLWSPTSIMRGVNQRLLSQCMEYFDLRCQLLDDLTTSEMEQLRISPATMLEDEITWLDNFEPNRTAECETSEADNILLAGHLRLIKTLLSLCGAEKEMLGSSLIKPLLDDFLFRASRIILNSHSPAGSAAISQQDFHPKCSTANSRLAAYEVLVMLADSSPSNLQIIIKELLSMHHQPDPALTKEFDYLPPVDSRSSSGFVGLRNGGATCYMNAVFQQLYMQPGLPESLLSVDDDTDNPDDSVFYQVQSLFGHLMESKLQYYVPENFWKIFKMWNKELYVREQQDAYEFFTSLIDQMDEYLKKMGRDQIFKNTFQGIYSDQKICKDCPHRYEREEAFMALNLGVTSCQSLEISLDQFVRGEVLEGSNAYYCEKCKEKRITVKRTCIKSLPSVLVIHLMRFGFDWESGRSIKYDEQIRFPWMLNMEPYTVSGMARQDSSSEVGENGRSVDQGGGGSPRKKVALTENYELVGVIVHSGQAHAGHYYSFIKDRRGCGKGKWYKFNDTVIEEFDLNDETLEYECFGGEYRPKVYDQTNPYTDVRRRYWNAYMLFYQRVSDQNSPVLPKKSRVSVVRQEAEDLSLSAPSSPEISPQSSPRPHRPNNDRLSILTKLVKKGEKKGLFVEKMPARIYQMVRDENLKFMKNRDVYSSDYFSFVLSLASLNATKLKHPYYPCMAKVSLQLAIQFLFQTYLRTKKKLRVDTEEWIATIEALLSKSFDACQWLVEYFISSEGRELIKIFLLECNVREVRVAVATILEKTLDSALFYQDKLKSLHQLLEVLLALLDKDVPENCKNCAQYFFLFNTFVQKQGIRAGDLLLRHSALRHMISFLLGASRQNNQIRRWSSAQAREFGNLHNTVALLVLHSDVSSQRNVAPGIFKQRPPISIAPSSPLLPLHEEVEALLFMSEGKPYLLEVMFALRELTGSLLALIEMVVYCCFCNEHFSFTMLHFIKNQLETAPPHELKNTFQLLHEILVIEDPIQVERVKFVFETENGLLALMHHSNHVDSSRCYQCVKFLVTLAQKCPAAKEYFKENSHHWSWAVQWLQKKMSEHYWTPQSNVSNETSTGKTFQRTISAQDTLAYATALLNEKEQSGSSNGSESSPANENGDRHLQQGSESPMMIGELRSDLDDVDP
Chain of USP16 (Q9Y5T5 whole entry, looked up, the tested form may be a part): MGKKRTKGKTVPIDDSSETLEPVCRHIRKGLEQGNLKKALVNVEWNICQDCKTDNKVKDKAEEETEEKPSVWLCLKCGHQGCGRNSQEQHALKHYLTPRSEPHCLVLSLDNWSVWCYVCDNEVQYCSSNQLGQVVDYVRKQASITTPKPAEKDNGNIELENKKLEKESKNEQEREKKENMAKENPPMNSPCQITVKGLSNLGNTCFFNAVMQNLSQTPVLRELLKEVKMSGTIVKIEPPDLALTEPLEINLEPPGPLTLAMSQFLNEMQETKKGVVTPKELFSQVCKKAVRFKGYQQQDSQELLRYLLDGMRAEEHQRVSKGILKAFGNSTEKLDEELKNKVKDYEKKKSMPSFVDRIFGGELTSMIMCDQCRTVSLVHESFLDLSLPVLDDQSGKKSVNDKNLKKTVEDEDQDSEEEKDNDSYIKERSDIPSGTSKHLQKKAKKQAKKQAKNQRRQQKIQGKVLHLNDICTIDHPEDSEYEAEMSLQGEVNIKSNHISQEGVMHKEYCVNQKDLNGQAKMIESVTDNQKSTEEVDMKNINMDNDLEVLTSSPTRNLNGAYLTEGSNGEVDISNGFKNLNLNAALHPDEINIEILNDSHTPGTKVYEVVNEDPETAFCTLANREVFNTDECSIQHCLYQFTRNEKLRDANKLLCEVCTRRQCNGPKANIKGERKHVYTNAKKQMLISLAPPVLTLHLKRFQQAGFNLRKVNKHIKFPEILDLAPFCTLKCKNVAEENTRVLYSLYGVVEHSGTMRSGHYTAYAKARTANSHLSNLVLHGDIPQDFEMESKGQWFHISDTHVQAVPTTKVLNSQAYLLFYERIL

Cc1nc(CN2CCCN(C(=O)CCl)CC2)no1.Cl
inactive: USP16 -0.188 | USP19 0.0547 | USP24 0.252 | USP25 0.233 | USP28 -0.00501

Source: the supplement of paper PMC11732987, “Enantioselective OTUD7B fragment discovery through chemoproteomics screening and high-throughput optimisation” (Communications Chemistry, 2025)
